Compound activity: PubChem BioAssay, The Scripps Research Institute Molecular Screening Center
Sampled rows, rich in hits. Any-hit rate of the full collection: about 3.4%.
MITF primary – human MITF inhibition, primary screen | O75030 | AlphaScreen MITF homodimerization, bead proximity signal | inhibition, % at 2.6 µM | 650,000 compounds, 0.91% hits | AID 1259374; in the data active means inhibition above about 50%;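 further: 0% = vehicle wells with protein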
TEAD-YAP inh – TEAD-YAP interaction inhibition | HEK-TIYL cells, TEAD-Gal4/YAP UAS-luciferase luminescence | inhibition, % at 9.12 µM | 640,000 compounds, 1.4% hits | AID 1259422; in the data active means inhibition above about 32%;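 further: 0% = median of test compound wells and 100% = reference inhibitor wells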
FBW7 activator – activators of human E3 ligase FBW7; AlphaScreen FBW7–phospho-cyclin E peptide binding, activator screen; normalized activity (activation), % at 26.1 µM; Q969H0; 650,000 compounds, 0.13% hits; in the data active means normalized activity above about 1.9%;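 further: purified mutant Fbw7 with reduced substrate affinity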
GPR151 ag – activators of human GPR151; 650,000 compounds, 1% hits; AID 1508602; PathHunter beta-arrestin GPR151 cells, luminescence; activation, % at 11.2 µM; in the data active means activation above about 4.9%;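 further: 0% = median of compound wells and 100% = cells with positive control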
Target sequence (Q8TDV0 whole entry, looked up): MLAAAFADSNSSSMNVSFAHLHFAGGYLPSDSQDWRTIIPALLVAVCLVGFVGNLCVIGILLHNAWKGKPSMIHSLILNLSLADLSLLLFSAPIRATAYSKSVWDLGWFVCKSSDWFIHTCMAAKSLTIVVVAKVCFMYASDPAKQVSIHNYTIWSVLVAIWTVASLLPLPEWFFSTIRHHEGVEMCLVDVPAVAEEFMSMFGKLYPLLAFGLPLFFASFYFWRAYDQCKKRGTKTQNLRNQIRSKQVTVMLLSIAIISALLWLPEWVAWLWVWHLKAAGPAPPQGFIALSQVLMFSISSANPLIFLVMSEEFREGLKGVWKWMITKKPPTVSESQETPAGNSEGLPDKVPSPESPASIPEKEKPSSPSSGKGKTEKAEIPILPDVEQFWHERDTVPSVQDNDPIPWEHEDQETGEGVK
GPR151 conf act – human GPR151 activation, confirmation screen. activation, % at 11.2 µM. GPR151 PathHunter beta-arrestin cells, luminescence, 90 min; % of EA-reagent control over plate median. shares compounds with GPR151 ag. 6,700 tested, under 10 active. AID 1508609;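 active means mean percent activation across replicates above the confirmation screen cutoff of 4.91%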
GPR119 counter – counter-screen for GPR151 activators: effect on human GPR119; shares compounds with GPR151 ag; GPR119 PathHunter beta-arrestin cells, luminescence, 90 min; 0 = compound-well median, 100 = enzyme-acceptor control; activation, % at 11.2 µM; 6,700 compounds, 0.3% hits; AID 1508611;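 active means mean percent activation in the counterscreen above 29.09%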;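 further: counterscreen on off-target GPR119 to flag nonselective hits from the GPR151 activator screen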
Numbers without * were called inactive; ! = not confirmed by another sample.

Screening Cc1c(Cl)ccc(OCCN2CCNCC2)c1C returned MITF primary 11.2, TEAD-YAP inh -0.8, FBW7 activator 0.1 and GPR151 ag 0.2.
`COc1ccc(C(=O)Nc2ccnn2C2CCN(Cc3cccc(OC)c3)CC2)cc1` gave MITF primary -8.1, TEAD-YAP inh 9.3, FBW7 activator 0.0 and GPR151 ag -0.1.
Screening FC(F)(F)c1cccc(CNc2ncnc3nc(Nc4ccccc4)[nH]c23)c1 returned MITF primary 13.4, TEAD-YAP inh -1.4, FBW7 activator -0.1 and GPR151 ag 2.6.
CCOC(=O)c1ccc(COC(=O)c2cc(Br)ccc2NC(C)=O)cc1 was read as MITF primary -1.2, TEAD-YAP inh -12.8, FBW7 activator -0.1, GPR151 ag 6.3*, GPR151 conf act -0.2 and GPR119 counter -0.8.
For Cc1ccc(-c2cccc(CN3CCN(C)C(CCO)C3)c2)o1 (stereo not drawn) the results were MITF primary 6.0, TEAD-YAP inh 0.1, FBW7 activator -0.1, GPR151 ag 8.8*, GPR151 conf act -0.9 and GPR119 counter -6.9.
`CCOc1ccccc1-n1c(C)cc(/C=C2\C(=N)N3C(C)=CSC3=NC2=O)c1C` gave MITF primary -1.8, TEAD-YAP inh 6.5, FBW7 activator 0.7 and GPR151 ag 0.8.
CCN1CCN(CCOc2ccc(C(=O)c3ccccc3)cc2)CC1 was read as MITF primary 41.3, TEAD-YAP inh -3.4, FBW7 activator 0.0 and GPR151 ag -1.5.
Screening Cc1ccnc(NC(c2cccnc2)c2ccc3ccc(C)nc3c2O)c1 (stereo not drawn) returned MITF primary -5.0, TEAD-YAP inh 15.4, FBW7 activator -0.2 and GPR151 ag 2.5.
`O=C(O)/C=C\C(=O)Nc1ccc([N+](=O)[O-])cc1` gave MITF primary -3.9, TEAD-YAP inh -2.0, FBW7 activator -0.2, GPR151 ag 8.1*, GPR151 conf act -0.1 and GPR119 counter -0.6.
For CN1CCN(C(c2ccccc2)c2ccc(Cl)cc2)CC1 (stereo not drawn) the results were MITF primary 11.0, TEAD-YAP inh -3.8, FBW7 activator 0.3, GPR151 ag 6.4*!, GPR151 conf act -0.4 and GPR119 counter -4.8.
`CNc1nc(-c2ccc3c(c2)CCN3S(C)(=O)=O)cs1` gave MITF primary 7.5, TEAD-YAP inh -39.7, FBW7 activator 0.0, GPR151 ag 6.8*, GPR151 conf act 0.4 and GPR119 counter 4.9.
Screening CC(NC(=O)/C=C/c1ccco1)c1ccccc1 (stereo not drawn) returned MITF primary 9.2, TEAD-YAP inh 2.5, FBW7 activator 0.0, GPR151 ag 5.1*, GPR151 conf act 0.3 and GPR119 counter 14.8.
O=C(Nc1ccc2c(c1)OCCO2)c1cc(=O)c(OCc2ccccc2)c[nH]1 was read as MITF primary -0.8, TEAD-YAP inh 4.2, FBW7 activator -0.1, GPR151 ag 8.1*, GPR151 conf act -0.2 and GPR119 counter -1.1.
`CNC(=O)COc1ccc2cc(Br)ccc2c1` gave MITF primary -0.8, TEAD-YAP inh -19.9, FBW7 activator -0.3 and GPR151 ag -0.7.
For CCN(Cc1ccccc1)C(=O)Nc1ccc(-c2cn[nH]c2)cc1N(C)CCN(C)C the results were MITF primary -0.3, TEAD-YAP inh -3.7, FBW7 activator -0.2 and GPR151 ag -0.6.
`O=C(CN1C(=O)COc2ccc(Cl)cc21)NC1CCCCCC1` gave MITF primary 7.5, TEAD-YAP inh -4.4, FBW7 activator 0.1 and GPR151 ag -0.4.
Screening CCOC(=O)c1cc(C(=O)NNC(=O)/C=C/C(=O)O)c(C)nc1C returned MITF primary 5.6, TEAD-YAP inh -2.3, FBW7 activator -0.1, GPR151 ag 5.3*, GPR151 conf act 0.5 and GPR119 counter -5.2.
Screening Cn1c(=O)c2c(nc3n(CCc4ccccc4)c(-c4ccccc4)cn23)n(C)c1=O returned MITF primary -16.6, TEAD-YAP inh 7.6, FBW7 activator -0.3 and GPR151 ag 1.4.
Cc1cc(C(F)(F)F)c(C#N)c(SC2CC(=O)N(c3ccccc3)C2=O)n1 (stereo not drawn) was read as MITF primary 12.1, TEAD-YAP inh -0.3, FBW7 activator 0.6, GPR151 ag 9.3*, GPR151 conf act 1.4 and GPR119 counter 0.0.
